Measured values taken from PubChem BioAssay AID1159580 (chemical genetic matrix, 2015).
In all, about 5,500 compounds went through this assay and about 2,000 (36%) were called active. Not shown: some 18% with an inconclusive outcome. Rule as the data show it: active = normalized growth mostly below about 0.91 (no sharp cut-off); inconclusive = no clear call, values can overlap the other calls; inactive = mostly above about 0.92. The list shows a part of the results.

Experiment: chemical genetic growth profiling, strain panel (AID 1159580);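 also: tested at 20 µM; growth read once vehicle control cultures reached saturation at 30 °C; 1 = growth at the plate median or of vehicle wells; lower values mean less growth of the strain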
Conditions: S. cerevisiae deletion strains, growth OD

Measured: normalized growth

CC(C)[C@H](N)C(=O)OCCOCn1cnc2c(=O)[nH]c(N)nc21
inactive: locus YAL021C, strain ccr4, stronger effect = lower value 1.06 | locus YAL026C, strain drs2, stronger effect = lower value 1.02 | locus YAL030W, strain snc1, stronger effect = lower value 1.03 | locus YBL061C, strain skt5, stronger effect = lower value 1.02 | locus YBR009C, strain hhf1, stronger effect = lower value 0.961 | locus YBR023C, strain chs3, stronger effect = lower value 1.02 | locus YBR171W, strain sec66, stronger effect = lower value 1.01 | locus YBR231C, strain swc5, stronger effect = lower value 0.934 | locus YBR279W, strain paf1, stronger effect = lower value 1.02 | locus YCL011C, strain gbp2, stronger effect = lower value 1.01 | locus YCL016C, strain dcc1, stronger effect = lower value 1.05 | locus YCL069W, strain vba3, stronger effect = lower value 1 | locus YCR088W, strain abp1, stronger effect = lower value 1.02 | locus YDL005C, strain med2, stronger effect = lower value 1.02 | locus YDL040C, strain nat1, stronger effect = lower value 0.998 | locus YDR001C, strain nth1, stronger effect = lower value 1.01 | locus YDR069C, strain doa4, stronger effect = lower value 1 | locus YDR137W, strain rgp1, stronger effect = lower value 1.08 | locus YDR159W, strain sac3, stronger effect = lower value 0.94 | locus YDR195W, strain ref2 0.973 | locus YDR297W, strain sur2, stronger effect = lower value 1 | locus YDR334W, strain swr1, stronger effect = lower value 1.01 | locus YDR335W, strain msn5, stronger effect = lower value 1.01 | locus YDR392W, strain spt3, stronger effect = lower value 1.03 | locus YEL003W, strain gim4, stronger effect = lower value 0.996 | locus YEL037C, strain rad23, stronger effect = lower value 1.01 | locus YEL061C, strain CIN8 (second series), stronger effect = lower value 1 | locus YER015W, strain faa2, stronger effect = lower value 1.01 | locus YER016W, strain bim1, stronger effect = lower value 1.05 | locus YER111C, strain swi4, stronger effect = lower value 1.03 | locus YER155C, strain BEM2 (second series), stronger effect = lower value 1.11 | locus YFR010W, strain ubp6, stronger effect = lower value 0.974 | locus YGL167C, strain pmr1, stronger effect = lower value 1.01 | locus YGL173C, strain kem1, stronger effect = lower value 1.01 | locus YGL227W, strain vid30, stronger effect = lower value 1.01 | locus YGL240W, strain doc1, stronger effect = lower value 0.993 | locus YGL253W, strain hxk2, stronger effect = lower value 0.981 | locus YHR013C, strain ard1, stronger effect = lower value 1.02 | locus YHR027C, strain rpn1, stronger effect = lower value 1.01 | locus YHR030C, strain SLT2, stronger effect = lower value 1.07 | locus YHR079C, strain IRE1, stronger effect = lower value 1.07 | locus YHR142W, strain chs7, stronger effect = lower value 0.988 | locus YJL092W, strain hpr5, stronger effect = lower value 1.01 | locus YJL095W, strain BCK1 (second series), stronger effect = lower value 1.04 | locus YJL095W, strain BCK1, stronger effect = lower value 1.02 | locus YJL115W, strain asf1, stronger effect = lower value 1.01 | locus YJL129C, strain trk1, stronger effect = lower value 0.982 | locus YJL154C, strain vps35, stronger effect = lower value 1.01 | locus YJL164C, strain tpk1, stronger effect = lower value 0.995 | locus YJL166W, strain qcr8, stronger effect = lower value 1.03 | locus YJL187C, strain SWE1, stronger effect = lower value 1 | locus YJR066W, strain TOR1, stronger effect = lower value 0.99 | locus YKL160W, strain elf1, stronger effect = lower value 1.06 | locus YKR026C, strain gcn3, stronger effect = lower value 1.01 | locus YKR091W, strain srl3, stronger effect = lower value 1.01 | locus YLL001W, strain dnm1, stronger effect = lower value 0.96 | locus YLL026W, stronger effect = lower value 1.01 | locus YLL041C, strain sdh2, stronger effect = lower value 1.03 | locus YLR027C, strain aat2, stronger effect = lower value 1.01 | locus YLR113W, strain HOG1, stronger effect = lower value 0.977 | locus YLR221C, strain rsa3, stronger effect = lower value 0.96 | locus YLR258W, strain gsy2, stronger effect = lower value 1.03 | locus YLR262C, strain YPT6 (second series), stronger effect = lower value 1.01 | locus YLR320W, strain mms22, stronger effect = lower value 0.971 | locus YLR342W, strain FKS1, stronger effect = lower value 1.03 | locus YLR357W, strain rsc2, stronger effect = lower value 1.04 | locus YLR370C, strain arc18, stronger effect = lower value 1.03 | locus YLR384C, strain iki3, stronger effect = lower value 1.03 | locus YML120C, strain ndi1, stronger effect = lower value 0.969 | locus YMR058W, strain fet3, stronger effect = lower value 1.04 | locus YMR125W, strain sto1, stronger effect = lower value 1.04 | locus YMR129W, stronger effect = lower value 1.02 | locus YMR205C, strain PFK2, stronger effect = lower value 1.01 | locus YMR231W, strain pep5, stronger effect = lower value 1 | locus YNL071W, strain lat1, stronger effect = lower value 1.02 | locus YNL183C, strain NPR1, stronger effect = lower value 0.946 | locus YNL209W, strain ssb2, stronger effect = lower value 1.02 | locus YNL248C, strain rpa49, stronger effect = lower value 1.04 | locus YNL322C, strain KRE1 (second series), stronger effect = lower value 1.04 | locus YNR049C, strain mso1, stronger effect = lower value 0.998 | locus YOR001W, strain rrp6, stronger effect = lower value 0.943 | locus YOR070C, strain gyp1, stronger effect = lower value 1.03 | locus YOR080W, strain dia2, stronger effect = lower value 1.01 | locus YOR083W, strain WHI5, stronger effect = lower value 0.992 | locus YOR106W, strain vam3, stronger effect = lower value 1.02 | locus YOR231W, strain MKK1, stronger effect = lower value 1.04 | locus YOR265W, strain rbl2, stronger effect = lower value 1.01 | locus YOR270C, strain vph1, stronger effect = lower value 0.864 | locus YOR290C, strain snf2, stronger effect = lower value 1.05 | locus YPL051W, strain arl3, stronger effect = lower value 1.04 | locus YPL078C, strain atp4, stronger effect = lower value 1.04 | locus YPL106C, strain sse1, stronger effect = lower value 1.06 | locus YPL240C, strain hsp82, stronger effect = lower value 1.01 | locus YPL256C, strain CLN2, stronger effect = lower value 1.08
